# Test results published in PubChem BioAssay (Tox21).
# Results filed as inconclusive are left out. Values without a mark were called inactive. Activity calls are given as the source filed them. The call rests on the fitted dose curve; in most records, active means well fitted curve in the direction sought with a large enough effect in the repeat runs; inconclusive means weak or mixed curves; inactive means no such curve, though single readings can be large; an effect the other way counts as inactive or inconclusive.
# Test: A CellTox Green Cytotoxicity Assay to monitor cytotoxicity in HEK293 cells - 24 hour (AID 1224875); further: nearly all actives have a fitted effect of over 45% in size
# Conditions: CellTox Green fluorescence; series mostly up to 76.8 µM; activity change: at the top concentration
# How it was run: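 Cytotoxicity was tracked continuously in HEK293 cells by a DNA-binding dye excluded from viable cells. Compounds were transferred in DMSO 5 h after seeding; fluorescence was recorded at intervals up to 40 h.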
# On the % scale 0 is the no-effect control and ±100 the full control effect; potency means the concentration at half of the fitted maximal effect.
SMILES,activity change,Potency
CO/N=C1\CN(c2nc3c(cc2F)c(=O)c(C(=O)O)cn3C2CC2)CC1CN (configuration not stated),"-7.36% [at 35.3 µM, stronger effect = higher value]",
c1cnc2c(n1)CCCC2,,43.6 µM (active)
CCCCCC=CCC=CCCCCCCCC(=O)OCC,"0.784% [at 35.3 µM, stronger effect = higher value]",
CC(C)=CC=O,4.5%,
CC(C)c1nnc2ccc(-c3ocnc3-c3cc(F)ccc3F)cn12,-15.9%,
Cc1cc2nc3ccc(=[N+](C)C)cc-3sc2cc1N,"-14% [at 35.3 µM, stronger effect = higher value]",
O=C(/C=C/c1ccccc1)OCCCc1ccccc1,20.9%,
OCCSc1ccccc1,7.39%,
C=CC(C)(O)CCCC(C)CCCC(C)CCCC(C)C (configuration not stated),-9.23%,
COC(=O)[C@@H]1CC2=CC(=O)CC[C@]2(C)[C@@]23O[C@@H]2C[C@@]2(C)[C@@H](CC[C@@]24CCC(=O)O4)[C@H]13,"-1.29% [at 35.3 µM, stronger effect = higher value]",
CCCCOC(=O)CCS,-20%,
CCC(C)=O,-0.602%,
N#C[C@@H]1C[C@@H]2C[C@@H]2N1C(=O)[C@@H](N)C12CC3CC(CC(O)(C3)C1)C2,"-19.2% [at 35.3 µM, stronger effect = higher value]",
CCN(Cc1cccc(S(=O)(=O)O)c1)c1ccc(C(=C2C=CC(=[N+](CC)Cc3cccc(S(=O)(=O)[O-])c3)C=C2)c2ccccc2)cc1,"-1.61% [at 35.3 µM, stronger effect = higher value]",

# Test: A CellTox Green Cytotoxicity Assay to monitor cytotoxicity in HepG2 cells - 16 hour (AID 1224876); further: nearly all actives have a fitted effect of over 45% in size
# Conditions: CellTox Green fluorescence; series mostly up to 76.8 µM; cytotoxicity increase: at the top concentration
# How it was run: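 Real-time, homogeneous cytotoxicity readout: dead-cell DNA staining by CellTox Green in HepG2 monolayers, fluorescence measured at timed intervals up to 40 h of continuous compound exposure.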
SMILES,cytotoxicity increase,Potency
Cc1cc(OI)c(C(C)C)cc1-c1cc(C(C)C)c(OI)cc1C,-8.4% [at 35.3 µM],
C[N+](C)(C)CCOC(N)=O,-6.14% [at 35.3 µM],
CC(C)(O)c1ccccc1CC[C@@H](SCC1(CC(=O)O)CC1)c1cccc(/C=C/c2ccc3ccc(Cl)cc3n2)c1,9.58% [at 35.3 µM],
CCCCC(CC)CNCC(CC)CCCC (configuration not stated),4.05%,
COCCOC,5.65%,
CC(=O)Nc1ccccc1C,-16.6%,
C/C=C(\C)C(=O)OCCC(C)CCC=C(C)C (configuration not stated),0.224%,
CCCCCCCC/C=C\CCCCCCCC(=O)OC(CO)CO,-11.5%,
CCn1nc(C)c2c1C(=O)NCC(c1ccc(O)cc1)=N2,-1.4%,
Cc1ccnc2ccccc12,10.9%,
CCn1cc(C(=O)O)c(=O)c2cc(F)c(N3CCNCC3)nc21,10.6% [at 35.3 µM],
Brc1cc(-c2ccc(Br)c(Br)c2Br)cc(Br)c1Br,-26.6% [at 35.3 µM],
CCC1(C)CC(=O)NC1=O (configuration not stated),-13.9% [at 35.3 µM],
O=S(=O)(c1ccccc1)c1ccc(Cl)cc1,-2.98%,
O=C(O)c1c(O)c(-c2ccccc2)nc2ccccc12,-9.14% [at 35.3 µM],
CC(C)(C)C(=O)O,2.49%,
CCOC(=O)OCC,2.76%,
CN1Cc2cc(C(=O)N3CCC(C4CCNCC4)CC3)ccc2N[C@@H](CC(=O)O)C1=O,-11.4% [at 35.3 µM],
OC(CCCN1CCCCC1)(c1ccccc1)c1ccccc1,0.21% [at 35.3 µM],
CCN(CC)CCNC(=O)c1ccc(NC(C)=O)cc1,0.0061% [at 35.3 µM],

SMILES,cytotoxicity increase,Potency
CC(C)CCCCCOC(=O)CCCCC(=O)OCCCCCC(C)C,-0.158%,
O=C(CS)OCCOC(=O)CS,-5.24%,
CCCCCCCCCOC(C)=O,-0.82%,
O=C(O)Cc1ccc(-c2ccccc2)cc1,0.114% [at 35.3 µM],
CC(=O)Nc1ccc(N)cc1,-6.9%,
CO/N=C1\CN(c2nc3c(cc2F)c(=O)c(C(=O)O)cn3C2CC2)CC1CN (configuration not stated),-6.06% [at 35.3 µM],
c1cnc2c(n1)CCCC2,,38.9 µM (active)
CCCCCC=CCC=CCCCCCCCC(=O)OCC,3.06% [at 35.3 µM],
CC(C)=CC=O,-4.95%,
CC(C)c1nnc2ccc(-c3ocnc3-c3cc(F)ccc3F)cn12,-1.74%,
Cc1cc2nc3ccc(=[N+](C)C)cc-3sc2cc1N,-40.8% [at 35.3 µM],
O=C(/C=C/c1ccccc1)OCCCc1ccccc1,-12.1%,
OCCSc1ccccc1,6.78%,
C=CC(C)(O)CCCC(C)CCCC(C)CCCC(C)C (configuration not stated),-8.75%,
COC(=O)[C@@H]1CC2=CC(=O)CC[C@]2(C)[C@@]23O[C@@H]2C[C@@]2(C)[C@@H](CC[C@@]24CCC(=O)O4)[C@H]13,4.57% [at 35.3 µM],
CCCCOC(=O)CCS,-10%,
CCC(C)=O,1.76%,
N#C[C@@H]1C[C@@H]2C[C@@H]2N1C(=O)[C@@H](N)C12CC3CC(CC(O)(C3)C1)C2,-1.16% [at 35.3 µM],
CCN(Cc1cccc(S(=O)(=O)O)c1)c1ccc(C(=C2C=CC(=[N+](CC)Cc3cccc(S(=O)(=O)[O-])c3)C=C2)c2ccccc2)cc1,-2.61% [at 35.3 µM],

# Test: qHTS RealTime-Glo MT Cell Viability Assay in HepG2 cells - 32 hour (AID 1224877); further: nearly all actives have a fitted effect of over 55% in size
# Conditions: RealTime-Glo luminescence; series mostly up to 76.8 µM; activity change, negative = cytotoxic: at the top concentration
# How it was run: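 HepG2 cells (600/well) were dispensed with RealTime-Glo reagents, incubated 5 h at 37 °C, then treated with compounds in DMSO for up to 40 h. Nonlytic NanoLuc luminescence reflecting viable cells was read at each stated time point.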
SMILES,"activity change, negative = cytotoxic",Potency
Cc1cc(OI)c(C(C)C)cc1-c1cc(C(C)C)c(OI)cc1C,-10.4% [at 35.3 µM],
C[N+](C)(C)CCOC(N)=O,-0.0391% [at 35.3 µM],
CC(C)(O)c1ccccc1CC[C@@H](SCC1(CC(=O)O)CC1)c1cccc(/C=C/c2ccc3ccc(Cl)cc3n2)c1,2.17% [at 35.3 µM],
CCCCC(CC)CNCC(CC)CCCC (configuration not stated),1.08%,
COCCOC,-16.1%,
CC(=O)Nc1ccccc1C,-0.157%,
C/C=C(\C)C(=O)OCCC(C)CCC=C(C)C (configuration not stated),-0.704%,
CCCCCCCC/C=C\CCCCCCCC(=O)OC(CO)CO,8.62%,
CCn1nc(C)c2c1C(=O)NCC(c1ccc(O)cc1)=N2,0.0258%,
Cc1ccnc2ccccc12,-0.452%,
CCn1cc(C(=O)O)c(=O)c2cc(F)c(N3CCNCC3)nc21,2.16% [at 35.3 µM],
Brc1cc(-c2ccc(Br)c(Br)c2Br)cc(Br)c1Br,7.75% [at 35.3 µM],
CCC1(C)CC(=O)NC1=O (configuration not stated),0.343% [at 35.3 µM],
O=S(=O)(c1ccccc1)c1ccc(Cl)cc1,-0.191%,
O=C(O)c1c(O)c(-c2ccccc2)nc2ccccc12,1.87% [at 35.3 µM],
CC(C)(C)C(=O)O,0.221%,
CCOC(=O)OCC,-0.9%,
CN1Cc2cc(C(=O)N3CCC(C4CCNCC4)CC3)ccc2N[C@@H](CC(=O)O)C1=O,2.59% [at 35.3 µM],
OC(CCCN1CCCCC1)(c1ccccc1)c1ccccc1,-2.05% [at 35.3 µM],
CCN(CC)CCNC(=O)c1ccc(NC(C)=O)cc1,-0.14% [at 35.3 µM],

SMILES,"activity change, negative = cytotoxic",Potency
CC(C)CCCCCOC(=O)CCCCC(=O)OCCCCCC(C)C,-9.16%,
O=C(CS)OCCOC(=O)CS,-1.45%,
CCCCCCCCCOC(C)=O,3.52%,
O=C(O)Cc1ccc(-c2ccccc2)cc1,3.46% [at 35.3 µM],
CC(=O)Nc1ccc(N)cc1,1.75%,
CO/N=C1\CN(c2nc3c(cc2F)c(=O)c(C(=O)O)cn3C2CC2)CC1CN (configuration not stated),2.89% [at 35.3 µM],
c1cnc2c(n1)CCCC2,-0.436%,
CCCCCC=CCC=CCCCCCCCC(=O)OCC,-2.7% [at 35.3 µM],
CC(C)=CC=O,-1.19%,
CC(C)c1nnc2ccc(-c3ocnc3-c3cc(F)ccc3F)cn12,1.61%,
Cc1cc2nc3ccc(=[N+](C)C)cc-3sc2cc1N,,19 µM (active)
O=C(/C=C/c1ccccc1)OCCCc1ccccc1,2.03%,
OCCSc1ccccc1,-0.788%,
C=CC(C)(O)CCCC(C)CCCC(C)CCCC(C)C (configuration not stated),-6.46%,
COC(=O)[C@@H]1CC2=CC(=O)CC[C@]2(C)[C@@]23O[C@@H]2C[C@@]2(C)[C@@H](CC[C@@]24CCC(=O)O4)[C@H]13,3.67% [at 35.3 µM],
CCCCOC(=O)CCS,1.24%,
CCC(C)=O,0.228%,
N#C[C@@H]1C[C@@H]2C[C@@H]2N1C(=O)[C@@H](N)C12CC3CC(CC(O)(C3)C1)C2,4.04% [at 35.3 µM],
CCN(Cc1cccc(S(=O)(=O)O)c1)c1ccc(C(=C2C=CC(=[N+](CC)Cc3cccc(S(=O)(=O)[O-])c3)C=C2)c2ccccc2)cc1,-0.438% [at 35.3 µM],
